This passage reports B-score results from PubChem BioAssay AID623877 (Johns Hopkins Ion Channel Center, 2012).

Among all 340,000 compounds or so, about 1,000 (0.29%) were called active.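 How the source made its calls: active means fluorescence-ratio B-score plate-corrected deviation score at least 3 library SD below zero, with starting fluorescence score within 5 deviations; inactive means the rest.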 The sample as a whole holds a higher share of actives than the screen did.

In the test the target is Anoctamin-1 (Mus musculus) (UniProt Q8BHY3). Kind of test: TMEM16A chloride channel activators or potentiators, primary screen, cell-based, HTS (AID 623877).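 On B-score: channel opened by trigger with iodide after compound preincubation; score built on the fluorescence ratio of max minus min over baseline; more negative score means more quench and so TMEM16A activation or potentiation.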 The settings on record: HEK293 TMEM16A/YFP-H148Q/I152L, iodide quench fluorescence, at 10 µM; hits give low values.
Anoctamin-1 (Mus musculus), sequence (Q8BHY3 whole entry, looked up): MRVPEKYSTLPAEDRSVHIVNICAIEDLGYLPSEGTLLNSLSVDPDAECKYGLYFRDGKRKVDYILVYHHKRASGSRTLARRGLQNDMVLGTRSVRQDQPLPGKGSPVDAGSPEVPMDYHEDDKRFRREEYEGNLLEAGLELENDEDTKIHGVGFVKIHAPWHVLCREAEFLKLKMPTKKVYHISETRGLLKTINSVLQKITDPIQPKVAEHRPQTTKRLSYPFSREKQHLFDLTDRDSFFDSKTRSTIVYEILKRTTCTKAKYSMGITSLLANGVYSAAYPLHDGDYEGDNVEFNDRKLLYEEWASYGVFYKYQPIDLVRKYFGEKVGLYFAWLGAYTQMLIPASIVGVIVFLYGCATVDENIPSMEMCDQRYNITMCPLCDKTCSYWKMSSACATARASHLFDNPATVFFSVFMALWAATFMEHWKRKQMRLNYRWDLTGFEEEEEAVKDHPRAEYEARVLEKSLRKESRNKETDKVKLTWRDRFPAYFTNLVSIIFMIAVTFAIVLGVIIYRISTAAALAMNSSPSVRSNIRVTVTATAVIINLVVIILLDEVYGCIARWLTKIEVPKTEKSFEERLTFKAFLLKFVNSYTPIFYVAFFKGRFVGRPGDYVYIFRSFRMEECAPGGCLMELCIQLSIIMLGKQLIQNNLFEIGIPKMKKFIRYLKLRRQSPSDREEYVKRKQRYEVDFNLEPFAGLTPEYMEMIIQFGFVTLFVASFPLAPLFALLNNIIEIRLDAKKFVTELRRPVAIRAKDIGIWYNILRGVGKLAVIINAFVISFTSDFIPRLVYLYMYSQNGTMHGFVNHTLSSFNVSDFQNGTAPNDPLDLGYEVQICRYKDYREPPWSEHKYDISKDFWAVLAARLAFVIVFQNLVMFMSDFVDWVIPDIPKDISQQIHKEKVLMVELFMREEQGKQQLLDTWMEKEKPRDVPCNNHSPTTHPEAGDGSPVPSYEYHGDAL
Turning to `O=C(c1c(F)cccc1Cl)N1CCN(c2ccccn2)CC1`, the B-score entry is “inactive”. As for `CCCCCC(=O)NC(=S)NNC(=O)c1ccc([N+](=O)[O-])cc1`, the B-score result was “inactive”. Turning to `Cc1ccc(OCCCC(=O)Nc2ccc3c(c2)OCCO3)cc1`, the B-score result was “inactive”. Next, `N#CCSc1nn(-c2ccc(F)cc2)c(=S)s1`: “inactive”; `COc1ccc(Nc2nc(-c3cccnc3)nc3ccccc23)cn1`: -6.47 (active); `COc1ccc(-c2ccnc(SCC(=O)N3CCOCC3)n2)cc1`: “inactive”.

As to `NC(=O)N1CCCC1C(=O)Nc1ccc(Cl)c(Cl)c1` (stereo unspecified), the B-score result is “inactive”. On to `CC(=O)OCC(COC(C)=O)OC(C)=O`, for which the B-score result was “inactive”. Next, `COCC1CCCN(Cc2nc(-c3ccc4c(c3)OCO4)no2)C1` (stereo unspecified): “inactive”; `CCCSc1ncccc1C(=O)O`: “inactive”; `O=C(C(Cl)Cl)N1CCN(c2ccccn2)CC1`: “inactive”. Take `CC(C)[C@H](NC(=O)OCc1ccccc1)C(=O)OCc1ccccc1`: the B-score entry was “inactive”. With `CCC(NC(=O)C1CCCC1)c1ccc(C)cc1` (stereo unspecified), the B-score entry was “inactive”. In the case of `Cc1ccc2c(c1)C(c1ccccc1)N(C(=O)c1ccc(S(=O)(=O)N3CCOCC3)cc1)CC(=O)N2` (stereo unspecified), the B-score entry is “inactive”.

Regarding `Cc1ccc(CN2CCN(Cc3ccccc3-c3ccco3)CC2CCO)o1` (stereo unspecified), the B-score entry is “inactive”.

On to `COc1ccc(-c2onc3ccc(C(C)=O)cc23)cc1`, for which the B-score was -5.14 (active). For the compound `O=C(CNc1ccccc1N1CCCC1=O)Nc1cc(Cl)ccc1-n1cncn1`, the B-score entry is “inactive”. Consider `CCOCCCNC(=S)N1CCC(NC(=O)C2CCCCC2)CC1`, for which the B-score entry is “inactive”.

Consider `CCCS(=O)(=O)N1CCCC(C(=O)NCc2ccco2)C1` (stereo unspecified), for which the B-score entry was “inactive”. Take `Cc1ccc2nc(N3C(=O)C(O)=C(C(=O)c4ccco4)C3c3cccc(O)c3)sc2c1` (stereo unspecified): the B-score entry was “inactive”.

Take `COc1ccc(COC(=O)NC(C(=O)O)c2ccccc2)cc1` (stereo unspecified): the B-score is -15.7 (active). Take `CC(OC(=O)CCCc1c[nH]c2ccccc12)C(=O)Nc1ccc(S(N)(=O)=O)cc1` (stereo unspecified): the B-score result is “inactive”.

As to `COc1cccc2c1OCC(CN1CCN(C3CCCCC3)C(CCO)C1)=C2` (stereo unspecified), the B-score entry is “inactive”. For the compound `O=C(CN1CCCSc2ccccc21)N1CCN(S(=O)(=O)c2ccccc2)CC1`, the B-score result is “inactive”. In the case of `Cc1cc(C)cc(NC(=O)CN2C(=O)c3ccccc3C2=O)c1`, the B-score entry was “inactive”. Take `CC1=CC(=NNS(=O)(=O)c2ccc([N+](=O)[O-])cc2)CC(C)(C)C1`: the B-score entry is “inactive”. `COc1ccccc1N1CCN(C(=O)c2ccc(Cl)c(S(=O)(=O)N3CCCC3)c2)CC1`: the B-score entry was “inactive”. On to `O=C(Oc1ccccc1)Oc1ccc2c(c1)oc(=O)c1ccccc12`, for which the B-score entry is “inactive”.

`CCOc1ccccc1NC(=S)NC(=O)CCc1ccccc1`: the B-score result was “inactive”. Consider `Cc1ccc(C(=O)NC(=S)NCc2cccnc2)cc1`, for which the B-score result was “inactive”.

Regarding `COc1ccc(OC)c(Nc2nc3ccccc3n3cnnc23)c1`, the B-score entry was “inactive”. Take `Cc1nc2cccnc2nc1C`: the B-score entry is “inactive”. On to `Cn1c(=O)c([N+](=O)[O-])c(Oc2ccccc2)c2ccccc21`, for which the B-score was -29 (active). For the compound `CCCOc1ccc(Cn2c(O)cc(=O)[nH]c2=O)cc1`, the B-score entry was “inactive”. In the case of `Cc1cc(=O)n2nc(N3CCCC(C(=O)NCc4ccc(Cl)cc4)C3)sc2n1` (stereo unspecified), the B-score entry is “inactive”. The same measure for `COc1ccc(Cl)cc1C(=O)NNC(=O)c1nc2nc(C)cc(C)n2n1`: “inactive”; for `O=C(NNC(=S)NC(=O)c1cn(-c2ccccc2)nc1-c1ccccc1)c1ccncc1`: -5.25 (active). Turning to `CC(C)(C)Nc1nc(-c2ccccn2)nc2ccccc12`, the B-score result was “inactive”.

As for `COc1ccc(S(=O)(=O)N2CCCC2)c(C)c1C`, the B-score entry is “inactive”. Consider `C=CC[C@H](CC(=O)OC(C)(C)C)C(=O)OC[C@H]1CCCN1C(=O)[C@H](CC=C)CC(=O)N(CCO)Cc1ccccc1`, for which the B-score was -5.89 (active).

Turning to `C/C=C/C(=O)OCc1csc(CC(=O)Nc2ccccc2C)n1`, the B-score entry is “inactive”.

Turning to `O=C(O)CC1(CC(=O)Nc2cccc(C(F)(F)F)c2)CCCC1`, the B-score entry is “inactive”. Consider `O=C(NCc1ccco1)C1CCCN(S(=O)(=O)c2ccccc2)C1` (stereo unspecified), for which the B-score entry is “inactive”. As to `CCOc1ccc(N(CC(=O)NC2CCCCCC2)S(=O)(=O)c2c(C)[nH]c(=O)[nH]c2=O)cc1`, the B-score entry is “inactive”. In the case of `O=C(O)C1CCN1C1CCCCC1` (stereo unspecified), the B-score is -6.61 (active).

Regarding `COc1ccc(NC(=O)Cn2nnc(C(=O)NCCc3ccc(OC)c(OC)c3)c2N)cc1`, the B-score result is “inactive”.

With `COc1cccc(N2CCN(CC(=O)Nc3ccnn3C3CCCC3)CC2)c1`, the B-score is -41.6 (active). Regarding `CCn1c(SCC(=O)Nc2ccc3c(c2)OCCO3)nnc1-c1ccncc1`, the B-score entry is “inactive”. On to `Cc1nc(SCC(=O)NC2CCCC2)[nH]c(=O)c1C`, for which the B-score entry was “inactive”. On to `C#CCOCCOCCOCCNc1nc(N2CCN(C(=O)[C@H](C(C)C)n3cc(CCO)nn3)CC2)nc(N2CCN(C(=O)[C@H]([C@@H](C)CC)n3cc(CCCN=C(N)N)nn3)CC2)n1`, for which the B-score result was “inactive”. In the case of `O=C1c2cccc3cccc(c23)N1CN1CCN(c2ccccn2)CC1`, the B-score result is “inactive”.

Turning to `CCCCC(=O)NNC(=S)NC(=O)C(c1ccccc1)c1ccccc1`, the B-score was -5.16 (active). The same measure for `O=C1c2ccccc2C(=O)N1CCCCCCN1C(=O)c2ccccc2C1=O`: “inactive”.

On to `CSc1ccc(CNCCN2CCOCC2)cc1`, for which the B-score is -9.5 (active). Next, `CCCCN1CCNC1=S`: “inactive”; `CCNC(=O)N1CCCC(C(=O)c2ccc(-c3ccccc3)cc2)C1` (stereo unspecified): “inactive”. As for `COc1cccc(NC(=O)CN(C)C(=O)c2cc(C3CC3)nn2-c2ccccc2)c1`, the B-score entry was “inactive”. `Cc1ccc(Cl)cc1N1CCN(C(=O)c2cccc3c(=O)c(C)c(-c4ccccc4)oc23)CC1`: the B-score result was “inactive”.

For `CC(C)CCN1CCN(Cc2ccc(C(F)(F)F)cc2)CC1CCO` (stereo unspecified), the B-score result was “inactive”.

On to `COC(=O)c1ccc(C(NC(=O)OCc2ccccc2)/C(F)=C/[C@@H](C)C(=O)O)cc1` (stereo partly specified), for which the B-score entry was “inactive”. The same measure for `CCOC(=O)c1c(/N=C/C2C(=O)CC(C)(C)CC2=O)sc(C)c1C`: “inactive”.

With `CCn1c(COc2c(C)cccc2C)nnc1SCc1nc2ccccc2c(=O)[nH]1`, the B-score was -4.66 (active). In the case of `COc1cc(C)c(C)cc1S(=O)(=O)N1CCCc2ccccc21`, the B-score is -10.8 (active).

With `COCCNC(=O)CSc1nc2c(n1-c1ccccc1)CCCC2`, the B-score result is “inactive”. Regarding `Cc1ccc(-c2nn(-c3ccccc3)cc2C(=O)NC2CCC(O)CC2)cc1` (stereo unspecified), the B-score result was “inactive”. With `COC1=C/C(=C/c2c(N)n3nc(CC(=O)N4CCOCC4)sc3nc2=O)C=CC1=O`, the B-score is -12.3 (active).

Turning to `CCOC(=O)c1sc(/N=C/C2=C(O)CC(C)(C)CC2=O)c(C(=O)OCC)c1C`, the B-score was -35.4 (active). As for `Nc1nc(NC(=O)/C=C/c2ccccc2)nn1-c1ccccc1`, the B-score result is “inactive”.

`COc1ccc(/C=C/CN2CCN(Cc3ccc(C)cc3)C(CCO)C2)cc1` (stereo unspecified): the B-score result was “inactive”.

`C=CC[C@H](CC(=O)N(CCO)Cc1ccccc1)C(=O)N[C@@H](COC(=O)[C@@H](CC=C)Cc1ccc(F)cc1)Cc1ccccc1`: the B-score result was “inactive”. With `O=C(Cc1ccc(Br)cc1)NCCN1CCOCC1`, the B-score entry was “inactive”.
